MazEF act = MazEF (E. coli) toxin RNase activation | P0AE70 | FAM/BHQ RNA-DNA oligo cleavage fluorescence, 5 h | activation, % at 20 µM | 350,000 tested, 0.32% active; in the data active = activation above about 50%
Target sequence (P0AE70 whole entry, looked up): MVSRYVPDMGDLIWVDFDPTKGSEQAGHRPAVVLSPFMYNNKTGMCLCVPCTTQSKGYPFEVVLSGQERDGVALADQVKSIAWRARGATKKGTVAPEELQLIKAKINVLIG
Mtb FBA inh = inhibitors of M. tuberculosis fructose-bisphosphate aldolase. purified M. tuberculosis FBA, fluorescence read-out. 360,000 tested, 2.3% active. P9WQA3. inhibition, % at 1 µM; in the data active = inhibition above about 27%;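 also: 0% = vehicle and 100% = reference inhibitor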
Target sequence (P9WQA3 whole entry, looked up): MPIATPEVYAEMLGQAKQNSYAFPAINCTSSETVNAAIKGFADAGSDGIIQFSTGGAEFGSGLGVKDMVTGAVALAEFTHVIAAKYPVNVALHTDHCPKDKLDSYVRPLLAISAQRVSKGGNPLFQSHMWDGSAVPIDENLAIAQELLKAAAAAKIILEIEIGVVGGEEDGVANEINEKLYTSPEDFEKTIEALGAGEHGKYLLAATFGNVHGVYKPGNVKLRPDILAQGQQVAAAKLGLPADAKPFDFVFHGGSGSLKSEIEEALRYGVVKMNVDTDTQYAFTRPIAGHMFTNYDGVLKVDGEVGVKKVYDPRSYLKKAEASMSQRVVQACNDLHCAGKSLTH
CCHFV vOTU inh = blocks the CCHF virus ovarian tumor domain protease; CCHFV vOTU protease, Pep-AMC fluorescence; inhibition, % at 11.5 µM; 370,000 tested, 0.55% active; AID 651958; also: 0% = vehicle wells with enzyme and 100% = no enzyme wells
Mtb betalactam = beta-lactam sensitization of Mtb H37Rv; M. tuberculosis H37Rv growth with meropenem, percent inhibition; inhibition, % at 25 µM; 330,000 tested, 0.27% active; AID 434955; call rule not given here;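 also: growth measured after seven days incubation then overnight dye step; 0% = bacteria only wells and 100% = bacteria with antibiotic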
GDH-TPI inh = inhibits GDH-TPI coupling enzymes, artifact for Mtb FBA screen; 360,000 tested, 1.2% active; GDH-TPI coupled enzyme counterscreen, NADH absorbance; inhibition, % at 4.8 µM;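 also: 0% = DMSO wells and 100% = wells lacking the enzyme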
The depositor's hits bear a star. The list is not random: actives were taken first. Their share in the collection is about 4%. Rule as the data show it, unless noted: active = inhibition above about 30%; inactive = the rest.

Cc1ccc(C2=CC(c3ccccc3)n3ncnc3N2)c(C)c1 (stereo not given) was read as MazEF act 1.2, Mtb FBA inh -0.1, CCHFV vOTU inh -9.3, Mtb betalactam 43.6 and GDH-TPI inh 4.3.
`CCCCn1c(NC(=O)c2ccc(F)cc2)c(C#N)c2nc3ccccc3nc21` gave Mtb betalactam 5.1.
For O=C1N/C(=N/S(=O)(=O)Cc2ccccc2)S/C1=C/c1ccc2c(c1)OCO2 the results were MazEF act -5.5, Mtb FBA inh 2.8, CCHFV vOTU inh 5.6, Mtb betalactam -6.1 and GDH-TPI inh 35.4*.
`COc1cc2cc(CN(CCO)C(=O)c3cccs3)c(=O)[nH]c2cc1OC` gave MazEF act 7.0, Mtb FBA inh 14.5, CCHFV vOTU inh -7.5 and GDH-TPI inh 37.2*.
Screening N#CCC[C@H]1CC[C@]2(CCCN(C(=O)c3ccccc3)C2)O1 returned CCHFV vOTU inh 6.1.
Screening COc1ccccc1CCNC(=O)C(=O)NCC1OCCN1S(=O)(=O)c1ccc2c(c1)OCCO2 (stereo not given) returned MazEF act 3.6, Mtb FBA inh 0.3, CCHFV vOTU inh 13.4, Mtb betalactam -7.4 and GDH-TPI inh -6.3.
CC(C)(C)N(Cc1cn(CC2CCCCC2)nn1)S(=O)(=O)c1ccccc1Br was read as CCHFV vOTU inh 8.3.
For O=C(OCC(=O)N1CCN(C(=O)c2ccco2)CC1)c1ccccc1NCCO the results were MazEF act -9.2, Mtb FBA inh 123.7*, CCHFV vOTU inh -124.3, Mtb betalactam -12.0 and GDH-TPI inh 7.6.
Cn1c(/C=C/c2ccc(Br)cc2)c([N+](=O)[O-])c(=O)n(C)c1=O was read as MazEF act 4.2, Mtb FBA inh 3.2, CCHFV vOTU inh -14.0 and GDH-TPI inh -1.3.
For O=C(N/C(=C/c1ccc(Cl)cc1)c1nc2ccccc2[nH]1)c1ccco1 the results were MazEF act 10.0, Mtb FBA inh 3.9, CCHFV vOTU inh 12.5, Mtb betalactam -1.2 and GDH-TPI inh 42.2*.
For COCCCn1c(C(=O)N2CCOCC2)cc2c(=O)n3ccccc3nc21 the results were MazEF act 1.2, Mtb FBA inh active, CCHFV vOTU inh -302.8, Mtb betalactam -3.2 and GDH-TPI inh 13.1.
Cc1nn(-c2ccccc2)c(C)c1/C=N\N1CCN(Cc2ccccc2Cl)CC1 was read as CCHFV vOTU inh 1.9.
Screening O=C(N/N=C/c1cc([N+](=O)[O-])ccc1O)c1c[nH]c2ccccc12 returned MazEF act 4.6, Mtb FBA inh -4.8, CCHFV vOTU inh 9.7, Mtb betalactam 14.4 and GDH-TPI inh 39.2*.
`Cc1cc(C)n(-c2nc3nonc3nc2Nc2cccc(C)c2C)n1` gave MazEF act 190.4*, Mtb FBA inh 1.5, CCHFV vOTU inh 4.0, Mtb betalactam -6.0 and GDH-TPI inh -2.3.
For O=C(CN1C(=O)c2ccccc2S1(=O)=O)c1ccc(O)c(O)c1 the results were MazEF act 8.6, Mtb FBA inh 0.1, CCHFV vOTU inh -3.5, Mtb betalactam 5.4 and GDH-TPI inh 58.6*.
`Oc1ccccc1/C=N/NC(=S)NC1CC2CCC1C2` (stereo not given) gave MazEF act 17.6, Mtb FBA inh 0.6, CCHFV vOTU inh -1.1, Mtb betalactam 97.8 and GDH-TPI inh 25.2.
`Cc1cc(C(=O)N/N=C/c2cc([N+](=O)[O-])ccc2O)c2ccccc2n1` gave MazEF act 3.2, Mtb FBA inh -5.7, CCHFV vOTU inh 0.1, Mtb betalactam 7.6 and GDH-TPI inh 6.5.
Screening CCc1cc(=O)oc2cc(OC(C)=O)cc(OC(C)=O)c12 returned MazEF act -2.5, Mtb FBA inh active, CCHFV vOTU inh -238.1, Mtb betalactam -10.2 and GDH-TPI inh 22.9.
C#CCN1CC(N(C)CCOC(=O)c2ccc(F)cc2)CS1(=O)=O (stereo not given) was read as CCHFV vOTU inh 3.8.
`O=[N+]([O-])c1ccc(-c2c[nH]c(=S)[nH]2)cc1` gave MazEF act -4.1, Mtb FBA inh -1.4, CCHFV vOTU inh -2.4, Mtb betalactam 3.4 and GDH-TPI inh 17.7.
For COc1ccc(S[C@]2(C(=O)N3CCCC3)CC(=O)N(C(=O)c3ccccc3)[C@@H]2c2ccc(OC)cc2)cc1 the results were CCHFV vOTU inh 16.9.
COc1cc(-c2nc3ccccc3s2)ccc1O was read as MazEF act 4.2, Mtb FBA inh 150.1*, CCHFV vOTU inh -39.5, Mtb betalactam 1.1 and GDH-TPI inh 19.4.
C/C(=N\NC(=O)c1ccccc1O)c1c(O)n(C2CCCCC2)c(=O)[nH]c1=O was read as MazEF act 1.0, Mtb FBA inh 2.1, CCHFV vOTU inh 23.8, Mtb betalactam 8.3 and GDH-TPI inh 45.7*.
Cc1ccc(/C=N/NC(=O)c2c[nH]c3ccccc23)s1 was read as MazEF act 1.6, Mtb FBA inh -0.7, CCHFV vOTU inh 5.2, Mtb betalactam 26.3 and GDH-TPI inh 48.9*.
`COCCn1c(N)c(C(=O)NCC2CCCO2)c2nc3ccccc3nc21` (stereo not given) gave MazEF act -1.6, Mtb FBA inh active, CCHFV vOTU inh -227.8, Mtb betalactam -5.7 and GDH-TPI inh 17.5.
Screening CCOCCCn1c(=NC(C)=O)c(C#N)cc2c(=O)n3ccccc3nc21 returned MazEF act -0.7, Mtb FBA inh active, CCHFV vOTU inh -334.3, Mtb betalactam -5.9 and GDH-TPI inh 24.1.
For CN(Cc1ccccc1)C1=CC(=[N+]2CCCCC2)CC(C)(C)C1 the results were MazEF act -18.4, Mtb FBA inh -1.4, CCHFV vOTU inh 0.1, Mtb betalactam -10.6 and GDH-TPI inh 68.4*.
For COC(=O)c1cc(-c2cccc3c2sc2ccccc23)c(=O)n2c1CCC2 the results were CCHFV vOTU inh -0.8.
For c1cncc(-c2nnc(-c3ccco3)o2)c1 the results were MazEF act 6.0, Mtb FBA inh 113.7*, CCHFV vOTU inh 1.8, Mtb betalactam -1.6 and GDH-TPI inh -2.1.
For Cc1c(CC(=O)N2C[C@H]3C[C@@H](C2)c2cccc(=O)n2C3)c(=O)oc2c(C)c(O)ccc12 the results were MazEF act 8.6, Mtb FBA inh active, CCHFV vOTU inh -187.1, Mtb betalactam -5.4 and GDH-TPI inh 10.8.
COc1cc(-c2ccc3oc(-c4ccsc4)cc(=O)c3c2)cc(OC)c1OC was read as MazEF act 28.8, Mtb FBA inh -1.9, CCHFV vOTU inh 1.0, Mtb betalactam 94.8 and GDH-TPI inh 19.6.
Screening CCOC(=O)Nc1ccc2c(c1)[C@]1(CC(=O)N(CC(C)C)C1c1ccccc1)C(=O)N2C (stereo not given in full) returned CCHFV vOTU inh -1.9.
`Cc1ccc(N2C(=O)CS/C2=N\C(=S)Nc2ccccc2)cc1` gave MazEF act -3.3, Mtb FBA inh 2.3, CCHFV vOTU inh 7.2, Mtb betalactam -3.7 and GDH-TPI inh 8.9.
`C/C(=N\NC(=O)c1ccccc1O)c1c(O)n(Cc2ccccc2)c(=O)[nH]c1=O` gave MazEF act -10.2, Mtb FBA inh 7.5, CCHFV vOTU inh 15.2, Mtb betalactam -4.0 and GDH-TPI inh 46.8*.
